Screening data as filed in PubChem BioAssay.
TDP1 cell noCPT – qHTS for Inhibitors of human tyrosyl-DNA phosphodiesterase 1 (TDP1): qHTS in cells in absence of CPT | DT40 Tdp1-/- hTDP1 cells, no CPT, ATP luminescence, 48 h | Potency, µM (titrated, usually from 46.2 µM), hits mostly inhibitors | actives 15% (n = 420,000); note: nearly all actives have a fitted effect of over 55% in size
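Growth kinetics read by CellTiter-Glo luminescence after ≥48 hr at 37 °C. Cells: DT40 Tdp1-/- stably carrying human TDP1, 400 per well, compound exposure in the absence of CPT (DMSO vehicle).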
TDP1 cell CPT – growth inhibition of DT40 Tdp1-/-;hTDP1 cells with camptothecin (screen for TDP1 inhibitors); actives 12% (n = 420,000); Potency, µM (titrated, usually from 46.2 µM), hits mostly inhibitors; chicken DT40 Tdp1-/-;hTDP1 cells + 20 nM CPT, ATP luminescence, 48 h; note: nearly all actives have a fitted effect of over 55% in size
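Chicken DT40 Tdp1-/- cells complemented with human TDP1, 400 cells/well, exposed to compounds plus 20 nM camptothecin for at least 48 h at 37 C; viability read as ATP content by CellTiter-Glo luminescence.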
IL-1B inflam inh – inhibitors of inflammasome signaling (IL-1 beta secretion). AID 743279. activity change, % at 57.5 µM. actives 4.7% (n = 360,000). THP-1 LPS/ATP IL-1B secretion, AlphaLISA, 16 h; active compounds read low; in the data active = activity change below about -50%; inconclusive = mostly about -30% to -49%
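THP-1 cells pretreated 1 hr with compounds (up to 57.5 uM final), then stimulated with LPS (250 ng/mL final) plus ATP (1.25 mM final); secreted IL-1B measured by AlphaLISA after 16 hr, decreased signal indicating inhibition.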
HT1080NT lethal – kills 2HG-producing HT-1080-NT fibrosarcoma cells; Potency, µM (top dose mostly 46.1 µM), hits mostly cytotoxic; actives 1.6% (n = 360,000); HT-1080-NT fibrosarcoma viability, CellTiter-Glo ATP luminescence, 48 h;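 note: NT is the 2HG producing partner of a matched IDH1 knockdown line; nearly all actives have a fitted effect of over 55% in size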
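HT-1080-NT fibrosarcoma cells (2HG-overproducing), 750 cells/well in RPMI with 5% FBS, dosed after 2 h and incubated 48 h at 37C. CellTiter-Glo luminescence normalized to DMSO and no-cell wells; concentration-response curves fitted and classed.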
HT1080 IDH1KD tx – HT-1080 IDH1 knockdown cell toxicity (counter line). HT-1080 IDH1 knockdown viability, ATP luminescence, 48 h. Potency, µM (highest dose often 46.1 µM), hits mostly cytotoxic. actives 2% (n = 360,000)
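IDH1KD HT-1080 cells, 750/well, RPMI + 5% FBS; compound pinned after 2 h settling; 48 h, 37 °C; CellTiter-Glo luminescence; % activity normalised to DMSO and no-cell wells; curves fitted, classed by r2 and efficacy.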
Hits are given with their value; i = inactive; ? = inconclusive; nt = not tested or not shown; [ ] = remark or other dose. Compounds with a hit are over-represented: about 19% of the library has one in this group of screens. Unless noted, calls come from the whole dose curve; as a rule, active = well fitted curve in the direction sought with a large enough effect; inconclusive = small, poorly fitted or top-dose-only effect, or another doubt; inactive = no such curve, though single readings can be large; an effect the other way counts as inactive or inconclusive.

SMILES	TDP1 cell noCPT	TDP1 cell CPT	IL-1B inflam inh	HT1080NT lethal	HT1080 IDH1KD tx
COc1ccc2c(-c3ccc(SC)cc3)c(-c3ccc(S(C)(=O)=O)cc3)sc2c1	?	?	i	i	i
Cc1ccc(S(=O)(=O)N2CCCCC2CCNC(=O)C(=O)NC2CC2)cc1 (configuration not stated)	?	?	i	i	i
COC(=O)[C@H](NC(=O)c1cc(-c2ccccc2)nc2ccccc12)c1ccccc1	i	?	i	i	i
CCc1cc2c(=O)c(-c3ccc4c(c3)OCCO4)coc2c(CN2CCCCC2C)c1O (configuration not stated)	1.5µM	1.8µM	?	i	?
Cc1ccc(S(=O)(=O)N2[C@@H](CO)CO[C@H]2CC(=O)c2ccccc2)cc1	i	i	i	i	i
Cc1ccccc1NC(=O)Cc1nc(COC(=O)c2nccnc2N)cs1	i	i	i	i	i
CCOC(=O)c1c(C)n(C)c2cc(Br)c(C)cc12	i	i	i	i	i
COc1ccc(-c2noc(C3CCCN(C(=O)c4ccccc4OC)C3)n2)cc1 (configuration not stated)	15µM	?	i	i	i
CN1C(=O)Cc2cc(S(=O)(=O)CCC(=O)Nc3ccc(Cl)c(C(F)(F)F)c3)ccc21	?	23µM	nt	nt	nt
COc1ccc(NC(=O)CS(=O)(=O)c2ccc(Br)cc2)cc1	i	i	i	i	i
COc1ccccc1NS(=O)(=O)c1cc(NC(=O)C2CCCC2)ccc1N1CCOCC1	?	15µM	i	i	i
COc1ccc2[nH]c(=O)c(CN(CC3CCCO3)C(=S)Nc3ccc(C)cc3)cc2c1 (configuration not stated)	16µM	i	i	i	i
COc1ccc(/C=C\c2onc(C)c2S(=O)(=O)N2CCC(C(=O)Nc3cccc(C)c3C)CC2)cc1	i	?	nt	nt	nt
Cc1ccc2nc3c(cc(C(=O)NC4CCCCC4)c(=N)n3C3CCCCC3)c(=O)n2c1	14.6µM	?	i	i	?
CC1CC(C)CN(C(=O)c2nn(C)c3c2CSc2ccccc2-3)C1 (configuration not stated)	23µM	?	i	i	i
Cc1ccc(Cl)cc1NC(=O)c1sc(-n2nc(C)c(Cc3ccc4c(c3)OCO4)c2C)nc1C	2.9µM	?	nt	nt	nt
COc1ccc(OC)c(NC(=O)c2cnc(N3CCCC3)nc2C)c1	i	i	nt	nt	nt
Cc1nc2ccc(NC(=O)c3ccc(Br)o3)cc2s1	?	i	-57	i	i
COc1ccc(-c2cc(CNc3nc4cc(-c5ccccc5C)sc4c(=O)n3C)on2)cc1	21µM	16µM	i	i	i
C[C@@H]1CC=C[C@@H]2[C@H]1C(=O)N(Cc1ccccc1)[C@H]2c1cccc(Br)c1	?	?	i	i	i
CSCc1nc2scc(-c3ccccc3)c2c(=O)[nH]1	i	i	i	i	i
Cc1ccc2nc(NC(=O)c3nc(SCc4ccccc4C)ncc3Cl)sc2c1	16µM	i	nt	nt	nt
Cc1cc(C)c(S(=O)(=O)c2ccccc2)c(N2CCOCC2)n1	i	i	i	i	i
O=C(c1cc(S(=O)(=O)N2CCOCC2)ccc1F)N(CCc1ccccc1)Cc1ccccc1	23.1µM	?	?	i	i
COCCNc1nc2cc(-c3ccc(C)cc3)sc2c(=O)n1C	?	?	i	i	i
SMILES	TDP1 cell noCPT	TDP1 cell CPT	IL-1B inflam inh	HT1080NT lethal	HT1080 IDH1KD tx
CCOc1ccc(N2CC(C(=O)NC3=NCCS3)CC2=O)cc1 (configuration not stated)	i	i	i	i	i
CC1C(=O)N(Cc2cn(Cc3ccco3)nn2)CCS(=O)(=O)N1Cc1ccc(-c2ccncc2)cc1 (configuration not stated)	21µM	?	i	i	i
CCCCN1CC[C@H]2C=CC[C@@H](C(=O)Nc3ccc(OC)cc3)[C@H]2C1=O	?	i	i	i	i
Cc1nc(C)c(C(=O)N2CCCC(C(=O)c3ccc(Cl)cc3C)C2)s1 (configuration not stated)	?	18µM	i	i	i
COc1cccc(/C=N/NC(=O)COc2cccc3cccnc23)c1O	4.1µM	7.3µM	i	i	18µM
CCCN(CC(=O)Nc1cc(Cl)ccc1Cl)C(=O)/C=C/c1cc(OC)ccc1OC	?	?	i	i	i
Cc1ccc(C)c(C(=O)CSc2nc3ccccc3c(=O)[nH]2)c1	?	i	i	i	i
CC(C)c1ccc(OCC(=O)N(Cc2ccccc2)c2ccccn2)cc1	16µM	23µM	i	i	i
C[C@H]1CN([C@@H](C)CO)C(=O)CCCn2nncc2CO[C@H]1CN(C)S(=O)(=O)c1ccc(C#N)cc1	i	i	i	i	i
COc1ccccc1-c1cc(C(F)(F)F)nc(S(=O)(=O)CCCC(=O)Nc2cc(OC)c(OC)c(OC)c2)n1	21µM	?	nt	nt	nt
CCC/C(O)=C1\C(=O)CC(C)(C)CC1=Nc1ccc(OC)cc1	15µM	?	i	i	i
CCC(=O)Nc1ccc(C(=O)N/N=C/c2cccnc2)cc1	i	i	i	i	i
COc1ccc(N(C)S(=O)(=O)c2cccc(C(=O)NC3CCCC3)c2)cc1	?	?	?	i	i
CC1=C(C(=O)N(C)C)CC(CC(=O)NCc2cccc3ccccc23)C(=O)N1CCC1=CCCCC1 (configuration not stated)	?	?	i	i	i
CC1=NN(C(=O)c2ccccc2C)C(O)(c2ccc(Cl)cc2)C1 (configuration not stated)	?	?	i	i	i
COCCN(Cc1ccccc1)C(=O)c1cc(S(=O)(=O)N2CCCCCC2)ccc1OC	?	?	i	i	i
O=C(CC1C(=O)NC2CCCCC2N1C(=O)c1ccc(F)cc1)Nc1ccccc1 (configuration not stated)	i	i	i	i	i[9.24 µM]
CCCCCCCN1CCN=C1Nc1ccccc1	26µM	23µM	?	i	i
CC(C)c1cccc(-c2ccc3c(c2)S(=O)(=O)c2cccc(C(=O)NCc4ccccc4Cl)c2C3=O)c1	6.51µM	2.59µM	i	i	i
COCCNC(=O)/C(=C/c1ccccc1Cl)c1ccccc1	?	29µM	?	i	i
Cc1cc(C(=O)NNC(=O)Nc2ccc(Cl)cc2)no1	i	i	i	i	i
COCCCNCc1cc(C)n(-c2cc(S(=O)(=O)N3CCOCC3)ccc2N2CCCC2)c1C	?	?	i	i	i
Cc1cccnc1NC(=S)NCCc1ccccc1	21µM	?	i	i	i
COc1cccc(C(=O)N2N=C(c3ccccc3)CC2(O)C(F)(F)F)c1 (configuration not stated)	?	i	i	i	i
CC(C)C(=O)OC1=CN(Cc2ccccc2)S(=O)(=O)c2ccccc21	i	?	nt	nt	nt
CN(C)S(=O)(=O)c1cccc(NC(=S)Nc2ccc(Cl)cc2Cl)c1	16µM	?	i	i	i
COc1ccc2sc(-c3ccc(S(C)(=O)=O)cc3)c(-c3ccc(SC)cc3)c2c1	?	25.9µM	i	i	i
Cc1cc(=O)[nH]c(N=N/C(=N/Nc2ccc(O)cc2)c2ccccc2)n1	6.51µM	5.8µM	i	i	?
Cc1cc(C)c(N2C(=O)CC(Sc3ccccc3N)C2=O)c(C)c1 (configuration not stated)	7.3µM	16µM	i	?	?
CCN1CCN(S(=O)(=O)c2ccc(Cl)c(C(=O)N(CC)Cc3ccccc3)c2)CC1	?	?	i	i	i
